This assay has as its system VDR:RXRa (NR concentration 270 nM, RXRa partner concentration 90 nM). Briefly: PBM binding z-score (relative to random genomic background probes); higher = stronger binding; sequences stand for … in GC…GCGATTGACAGCGTAGAATGAAGG
The protocol: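 Protein-binding microarray (Agilent 4x180K custom design, double-stranded 60-nt probes: 5' GC cap, 34-nt variable region, 24-nt constant primer region; full probe sequence given). Purified or IVT nuclear receptor:RXRα heterodimers (3:1 NR:RXRα, mostly 270:90 nM) or homodimers were incubated for 1 h in PBS with 2% milk and no ligand, then detected with Alexa488 antibodies. Fluorescence from o1-orientation probes (~5 replicates averaged) was converted to z-scores against 500 random hg19 background probes. Variable regions are seed direct-repeat (DR0–DR5) sites, all their single-nucleotide variants and half-site ablations.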
Sequence CGAACTAAGTCAGAACAGGACAGTGAAGGATGAT registered a PBM binding z-score of -0.25. The figure for CCTGCTAGGTTATGGTCAGCTAATCTACAGTATG is -0.216; for AGAACGAGGGCACGCAGAGTTGATAGCAGAGTAG it is 2.02. The figure for CCAGACAGGTGAAAGGCAACTCAGTCTGGTACGC is -0.108. For TAGCCTAGGTCATGCGGTCCAGTATAGTGTCGGC, the PBM binding z-score worked out at 4.75. ACTCGGAGGACAAAAGTCAGAGCTACGCCAGTGA returned a PBM binding z-score of -0.553.

For ACAGACAGGTGAGTGAAAGTAACTCAGCTGGACG, the PBM binding z-score is -0.256. In the case of TCTCGTAGGACACGAAAGGTCAGAGCTCGACATC it was 3.09; in that of ACTTACGGGTGAACGAGGTTATAGCACGCGTATA, 5.33.

In turn, ACTAGCAGGCCAAGTTTGGGTCACTCTAACAAAG came in with a PBM binding z-score of 0.395. On to TCTAATTGGTCACGGAGGTCACACACGACGGGTA, for which the PBM binding z-score stood at 6.1. The figure for GCGACTGGGGCATCAGCAGGTTACCACAACTTAA is -0.211; for CCTTACGGATCAAGGTTATAGCACGGGTGGTACG it is 0.474. The figure for GCTTACGGGTCAAAGGTTATAGCCTGAATAGAAT is 5.72; for CCGACTGGTGCAAGGTTACCATAACGCACAGCCA it is 0.278; for CCTACTGGGCCAAGGTCAGTGATCAGTCAAAGCA it is 0.692. In the case of ACTAGTTGGTCAGCTGAGGTGACACACAATTCGG it was 0.731. In the case of CGTCAAAGTTCAACTAAGGCAACGTAAAGCACGC, the PBM binding z-score amounted to 4.19. In the case of CGAACTAGGTCAGTACAGGACAGTGAAGGATGAT it was 0.713; in that of CGAACTAGGTCATCCACGACAGTGAATACATTGA, 2.18.

In turn, ATCGAAAGGCCGAGGTGAGTATAGAGAAAGGGAA had a PBM binding z-score of -0.47. The figure for CCTATTAGTTGACCATAAGGACAACCGAAGCTCG is 1.07. In the case of CGTGCAAGGTCATAGGAGGTCAGTGAAGACAGAT it was 6.87; in that of AGTCAAAGTTCGGGACGAGGTAACGTAAAGCACG, 0.784. In the case of CCAGACAGGTGAAGGGTAACTCAGTCTGGTACGC it was -0.111; in that of AATACAGCGTCATCGTAGGCCAGAGTACGCACAG, -0.373; in that of CCTACTGGGCCAAGGGCATTGATCAGTCAAAGCA, -0.469. In turn, TCAGACAGGTGAAGGTAACTTAGGTACGCAGTCG yielded a PBM binding z-score of 1.02. In turn, ACACACAGGTGATGAAGGTAACTCAGGCTATCAT had a PBM binding z-score of 0.511. In the case of CCTCGGAGTACAACAGGAGGTCAGAGCTGCCAGA it was 2.09; in that of AGTCAAAGTTCAGGACGAGGTAACGAAAAGCACG, 2.95; in that of ATCTCTAGGTAAGACTCAGTTCAGTCAAGAACGC, 0.989. The figure for CGTCCAAGGTGAAGGTCAGTGAAAGAGACTCGAA is 0.859; for TCTAGTTGGTCAAAGGTCAGACACTCGAAATGCG it is 4.09; for ATCGAAAGGTCGAAGGTGAGTATCCCCACCCGAA it is 2.53. In the case of CTACCAAGGTGACCAAGGTCGTTGATTACTATTC it was 5.32; in that of CCTCGGAGGACAGAAGGTGAGAGCTGTCCGCTTT, -0.483.

With TCTAGTTGGTAACGGAGGTCACACACGACGGGTA, the PBM binding z-score was 3.8. In the case of CCTAGTCGGTCAGGAGGTCACACACCGGATATGA it was 3.97; in that of CCTACTGGGCCATCAGGTCATTAATATCAACGTT, 1.49.
